What all share (experiment): NCI-60 one-dose screen, 48 h (100 = growth as untreated, 0 = no growth, -100 = all killed)
Common to all, as to settings: 10 µM unless noted

The subject of assay [1] is SK-MEL-2 melanoma.
The subject of assay [2] is EKVX NSCLC.
For assay [3], the system named is SN12C renal.
Assay [4] relates to UO-31 renal.
Assay [5] concerns TK-10 renal.
For assay [6], the system named is ACHN renal.
Assay [7] relates to CAKI-1 renal.
The subject of assay [8] is A498 renal.
Assay [9] concerns CCRF-CEM leukemia.
Assay [10] deals with MOLT-4 leukemia.

The panel holds about 83,000 compounds, 20% with a hit somewhere; the sample as a whole holds those more often.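 How to read the values: 0–100, growth inhibition (40 = 60% inhibited); 0, no net growth; -100 to 0, cell death (-40 = 40% of starting cells died; -100 = all dead).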 A number with no mark means an inactive call. Activity calls are given as the source filed them. Rule for the calls: active = growth percent below 10; inactive = the rest.

Regarding `NS(=O)(=O)c1ccc(-c2cc(-c3nnc(SCC(=O)Nc4ccc(C(=O)/C=C/c5ccc(Cl)cc5)cc4)n3-c3ccccc3)c3ccccc3n2)cc1`, the growth in [1] was 105%; in assay [2], 96.2%; in assay [3] it was 94.9%; in assay [4] it was 84%; in [5], 96.4%; in assay [6], 106%. Moreover, the growth was 77.1% in assay [7], 49.9% in assay [8], 90.3% in [9] and 68.5% in assay [10].
Take `O=C1Nc2c(C(=O)O)cccc2/C1=N/c1n[nH]c(=S)s1`: the growth in assay [1] was 98.8%; in [2], 77.6%; in [3], 93.4%; in assay [4] it was 69.9%; in assay [5] it was 117%; in assay [6] it was 78%. Moreover, the growth in assay [7] is 52%; in assay [8] it was 115%; in [9], 88.7%; in assay [10], 90%.
With `CN(Cc1ccccc1)c1nc(Cl)c(C2CC(c3ccccc3)=NN2c2ccccc2)s1` (stereo not given), the growth is 78.5% in assay [1]; 85.3% in [2]; 103% in assay [3]; 81.5% in [4]; 115% in [5]; 102% in assay [6]. Further, the growth in assay [7] was 68.7%; in assay [8] it was 105%; in [9], 94.3%; in assay [10], 97.1%.
On to `CC1CCN(C(=S)SCC(=O)NC(=O)c2ccccc2)CC1`, for which the growth in assay [1] was 102%; in assay [2], 102%; in assay [3] it was 109%; in assay [4], 92%; in [5] it was 99.8%; in assay [6], 112%. Further, the growth was 102% in assay [7], 99.6% in [8], 106% in [9] and 93.6% in assay [10].
Take `Fc1cccc(-c2ccc3c(c2)C2(CCNCC2)CN3)c1`: the growth was 102% in assay [1]; 96.6% in assay [2]; 94.9% in assay [3]; 88.2% in [4]; 114% in assay [5]; 100% in [6]. Moreover, the growth in [7] was 96.1%; in [8], 102%; in [9], 119%; in assay [10], 91.7%.
For `CC1=CC(c2ccco2)=C2C(N)=NNC2N1` (stereo not given), the growth was 108% in assay [1]; 96.9% in assay [2]; 89.9% in assay [3]; 80.9% in assay [4]; 111% in [5]; 90.8% in assay [6]. Besides, the growth in assay [7] was 82.6%; in assay [8] it was 86.3%; in assay [9], 101%; in [10] it was 103%.
Consider `O=C(Cc1ccc(/C=C/C(=O)c2ncc[nH]2)cc1)Nc1cc(C(F)(F)F)cc(C(F)(F)F)c1`, for which the growth is 110% in [1]; 108% in assay [2]; 94.9% in [3]; 62.9% in [4]; 115% in [5]; 105% in assay [6]. In addition, the growth is 78.5% in assay [7], 94.3% in [8], 92.9% in assay [9] and 67.7% in assay [10].
As to `CCn1cc(CNc2ccc(C(=O)Nc3cc4cc(OC)c(OC)cc4c(C)n3)cc2)cn1`, the growth in assay [1] is 38.7%; in assay [2] it was 60.5%; in [3], 79.3%; in assay [4] it was 19.8%; in assay [5], 52.7%; in assay [6], 60.8%. The growth in [7] was 69%; in assay [8], 73.8%; in assay [9] it was 17.5%; in assay [10], 35.2%.
On to `CNC(C)[C@H]1CCC2C3CC=C4C(=O)[C@@H](NC(=O)C=C(C)C)CC[C@]4(C)C3CC[C@@]21C` (stereo not given in full), for which the growth in [1] is 23.8%; in [2] it was 24.2%; in assay [3], 17%; in assay [4], -35.5% (active); in [5] it was 60.1%; in assay [6] it was 26%. The growth in assay [7] is 3.96% (active); in assay [8] it was 56%; in assay [9], -20% (active); in assay [10], -55.8% (active).
As for `O=C(Cn1nnc2ccccc21)N/N=C/c1c[nH]c2ccccc12`, the growth in assay [1] was 38.4%; in assay [2] it was 62.4%; in assay [3], 45.9%; in assay [4], 52.4%; in [5] it was 64.7%; in [6], 64.1%. Further, the growth in [7] is 45.7%; in assay [8] it was 60.4%; in assay [9] it was 47.7%; in assay [10], 29.9%.
On to `CC[C@]12C=CCN3CC[C@@]4(c5ccc(OC)cc5N(C)[C@H]4[C@@](O)(C(=O)OC)[C@@H]1OC(=O)CCC[P+](c1ccccc1)(c1ccccc1)c1ccccc1)[C@@H]32`, for which the growth is -65.3% (active) in assay [1]; 10.3% in assay [2]; 2.73% (active) in assay [3]; 80% in assay [4]; 22.3% in assay [5]; 89.9% in [6]. Moreover, the growth in assay [7] is 52.2%; in assay [8] it was 13.7%; in assay [9], 11.1%; in [10], 5.41% (active).
As to `CCOC(=O)c1c(C)nc2ccccc2c1/C=C/c1ccccc1`, the growth is 71.7% in assay [1]; 63.6% in [2]; 88.3% in [3]; 60.7% in [4]; 92.5% in assay [5]; 72.7% in [6]. The growth in assay [7] was 59.5%; in assay [8], 76%; in [9], 45.8%; in assay [10], 23.6%.

For the origin of these results see PubChem BioAssay (NCI).
